Reference: PubChem BioAssay (NCATS)
Inconclusive results are not listed. Calls of active or inactive are those of the source. Calls follow the shape of the dose curve; as a rule, active = well fitted cell-killing curve with a large enough effect; inconclusive = small, poorly fitted or top-dose-only effect, or effect the other way; inactive = no such curve, though single readings can be large or run the other way.

assay: Quantitative High-Throughput drug screen in 47 multiple myeloma cell lines against the NCATS MIPE library collection: U266_ATCC cell viability assay (AID 1919864); conditions: U266 myeloma viability, CellTiter-Glo ATP luminescence, 48 h; series mostly up to 45.8 µM; viability (% of DMSO control): at the top concentration; also: nearly all actives have a fitted effect of over 35% in size
Text: PI: Beverly A. Mock Ph.D.
Laboratory of Cancer Biology and Genetics,
Center for Cancer Research, National Cancer Institute,
National Institute of Health, Bethesda, Maryland
Drug resistance and disease progression are common in multiple myeloma (MM) patients, underscoring the need for new therapeutic combinations. […] We hypothesized that effective combinations would reduce MYC expression and enhance p16 activity. […] These preclinical data identify potentially useful drug combinations for evaluation in drug-resistant MM and reveal potential mechanisms of combined drug sensitivity.
Described herein is the primary MIPE qHTS used to cherrypick compounds. Validated compounds were then further tested for potential synergistic activiy.
[1] Peat TJ, Gaikwad SM, Dubois W, Gyabaah-Kessie N, Zhang S, Gorjifard S, Phyo Z, Andres M, Hughitt VK, Simpson RM, Miller MA, Girvin AT, Taylor A, Williams D, D'Antonio N, Zhang Y, Rajagopalan A, Flietner E, Wilson K, Zhang X, Shinn P, Klumpp-Thomas C, McKnight C, Itkin Z, Chen L, Kazandijian D, Zhang J, Michalowski AM, Simmons JK, Keats J, Thomas CJ, Mock BA. Drug combinations identified by high-throughput screening promote cell cycle transition and upregulate Smad pathways in myeloma. Cancer Lett. 2023 Aug 1;568:216284. doi: 10.1016/j.canlet.2023.216284. Epub 2023 Jun 24. PMID: 37356470; PMCID: PMC10408729.
SEQUENCE No. (e.g., 1, 2, 3, etc.); […] (e.g., Cells, Incubation, Reagent, etc.); VALUE and DESCRIPTION.
1; Cells; 5 uL; white, solid bottom 1536-well Greiner assay plate.
2; Compounds; 23 nL; Kalypsis pin tool (Wako USA) equipped with a 1536-well pin head to transfer to the assay plates.
3; Incubation; 48 hours; 37C incubation.
4; Reagent;5uL; CellTiter Glo (Promega).
5; Detector; 425V; Luminescence; Viewlux PerkinElmer.
NOTES (numbers refer to Sequence numbers above)
1. The cell-based screening methods employed in this study were like those previously published. Briefly, the corresponding myeloma cell lines were screened in 1,536-well plates with 500 cells, 5-uL per well for inhibition of cell viability (assessed by measuring ATP levels with CellTiterGlo).
2. NCATS MIPE 4.0 library of approved and investigational drugs were added using the Kalypsis pin tool. Wells treated with DMSO only for 100% viability and media only for 0% viability were used as controls.
3. The assay plates were covered and incubated for 48 hours in a 37C, 5% CO2 incubator with controlled humidity.
4. After 48 hours, CellTilter-GloTM luminescent substrate mix (Promega) reagent was added to the assay plate and plates we incubated for 5 min at room temperature.
5. Signal was measured as median relative luminescence units on a ViewLux (PerkinElmer) multiplate reader.
[1] Heske CM, Davis MI, Baumgart JT, Wilson K, Gormally MV, Chen L, Zhang X, Ceribelli M, Duveau DY, Guha R, Ferrer M, Arnaldez FI, Ji J, Tran HL, Zhang Y, Mendoza A, Helman LJ, Thomas CJ. Matrix Screen Identifies Synergistic Combination of PARP Inhibitors and Nicotinamide Phosphoribosyltransferase (NAMPT) Inhibitors in Ewing Sarcoma. Clin Cancer Res. 2017 Dec 1;23(23):7301-7311. doi: 10.1158/1078-0432.CCR-17-1121. Epub 2017 Sep 12. PMID: 28899971; PMCID: PMC6636827.
Potency is read from the fitted curve at half-maximal effect.

Compound	Potency	viability (% of DMSO control)
Cc1ccc(C2=Nc3ccc(Cl)cc3OC2)cc1	9.35 µM (active)	–
CC1(C)C(N(O)C(=O)Nc2ccc(Cl)cc2)N(c2ccc(Cl)cc2)C(=O)N1CC(=O)NN=CC=Cc1ccc([N+](=O)[O-])o1 (stereo not given)	10.5 µM (active)	–
CNC(=O)c1cc(COc2nnc(Nc3ccc(Cl)cc3)c3ccoc23)ccn1	–	141% (inactive)
Cc1cc2c(cc1C1(c3ccc(C(=O)O)cn3)CC1)C(C)(C)CCC2(C)C	–	141% (inactive)
Cc1ccc(C(=O)N(CCCN)[C@@H](c2oc3cc(Cl)ccc3c(=O)c2Cc2ccccc2)C(C)C)cc1	20.9 µM (active)	–
c1cc(OCCN2CCCCC2)cc(-c2n[nH]c3ccc(-c4ncn[nH]4)cc23)c1	18.7 µM (active)	–
CN1C(=O)C[C@H](C(=O)N[C@@H](Cc2cnc[nH]2)C(=O)N2CCC[C@@H]2C(N)=O)NC1=O	–	127% (inactive)
CC[C@H](C)C(=O)O[C@H]1C[C@H](O)C=C2C=C[C@H](C)[C@H](CC[C@@H](O)C[C@@H](O)CC(=O)O)[C@H]21	–	117% (inactive)
CC1(C)[C@H]2CC[C@]3(C)[C@@H](C(=O)C=C4[C@@H]5C[C@@](C)(C(=O)O)CC[C@]5(C)CC[C@]43C)[C@@]2(C)CC[C@@H]1O	–	129% (inactive)
COc1nc(C)cnc1NS(=O)(=O)c1cccnc1-c1ccc(-c2nnco2)cc1	–	127% (inactive)
O=C(CO)N1CCC(c2[nH]nc(-c3ccc(Cl)cc3)c2-c2ccncn2)CC1	–	127% (inactive)
CC(C)n1c(C=C[C@H](O)C[C@H](O)CC(=O)O)c(-c2ccc(F)cc2)c2ccccc21	4.18 µM (active)	–
CC1CNc2c(cccc2S(=O)(=O)N[C@@H](CCCN=C(N)N)C(=O)N2CC[C@@H](C)C[C@@H]2C(=O)O)C1 (stereo not given in full)	–	116% (inactive)
O=c1[nH]c(=O)n([C@H]2C[C@@H](O)[C@@H](CO)O2)cc1C(F)(F)F	–	142% (inactive)
Fc1ccc(C(c2ccc(F)cc2)N2CCN(CC=Cc3ccccc3)CC2)cc1	–	116% (inactive)
CCC(=O)N1CCN(c2ccc(-n3c(=O)ccc4cnc5ccc(-c6cnc7ccccc7c6)cc5c43)cc2C(F)(F)F)CC1	0.0418 µM (active)	–
Cc1cccc(-c2[nH]c(C(C)(C)C)nc2-c2ccc3c(c2)OCO3)n1	16.6 µM (active)	–
NC(=O)c1ccc(N(C(N)=O)c2c(F)cccc2F)nc1-c1ccc(F)cc1F	–	88% (inactive)
Cc1ccc(NC(=O)c2ccc(CN3CCN(C)CC3)cc2)cc1Nc1nc(-c2cccnc2)cs1	23.5 µM (active)	–
O=C(c1ccc(C=Cc2n[nH]c3ccccc23)cc1)N1CCNCC1	18.7 µM (active)	–

Compound	Potency	viability (% of DMSO control)
CC(C)C[C@H](NC(=O)c1cc2ccccc2s1)C(=O)N1CCN(C(=O)[C@H](CO)NS(=O)(=O)c2ccc(Cl)cc2Cl)CC1	23.5 µM (active)	–
O=C1C(c2c(O)[nH]c3ccccc23)=Nc2ccccc21	1.66 µM (active)	–
CC(C)(F)C[C@H](N[C@@H](c1ccc(-c2ccc(S(C)(=O)=O)cc2)cc1)C(F)(F)F)C(=O)NC1(C#N)CC1	–	152% (inactive)
CCN1CCC(n2cc(CNc3cc(Cl)c4ncc(C#N)c(Nc5ccc(F)c(Cl)c5)c4c3)nn2)CC1	20.9 µM (active)	–
CNC1CCC(N(Cc2cccc(-c3ccncc3)c2)C(=O)c2sc3ccccc3c2Cl)CC1 (stereo not given)	16.6 µM (active)	–
COc1ccc(-c2ccc3ncc4c(c3c2)n(-c2ccc(N3CCNCC3)c(C(F)(F)F)c2)c(=O)n4C)cn1	0.118 µM (active)	–
CC1(C)CC(=O)c2c(C(F)(F)F)nn(-c3ccc(C(N)=O)c(NC4CCC(O)CC4)c3)c2C1 (stereo not given)	0.0935 µM (active)	–
COc1ccc(-c2cc(=O)c3c(O)cc(O[C@@H]4O[C@H](CO[C@@H]5O[C@@H](C)[C@H](O)[C@@H](O)[C@@H]5O)[C@@H](O)[C@H](O)[C@@H]4O)cc3o2)cc1O	18.7 µM (active)	–
CNC1[C@H](O)C(O[C@@H]2C(O)C(O[C@H]3O[C@H]([C@@H](C)NC)CC[C@H]3N)[C@@H](N)C[C@H]2N)OC[C@]1(C)O (stereo not given in full)	–	131% (inactive)
NC1(C(=O)N[C@@H](CCO)c2ccc(Cl)cc2)CCN(c2ncnc3[nH]ccc23)CC1	13.2 µM (active)	–
CC(=O)Nc1cccc(-n2c(=O)n(C3CC3)c(=O)c3c(Nc4ccc(I)cc4F)n(C)c(=O)c(C)c32)c1	1.48 µM (active)	–
C=CCc1cccc(C=NNC(=O)CN2CCN(Cc3ccccc3)CC2)c1O	8.33 µM (active)	–
CN[C@H]1[C@@H](O[C@@H]2[C@H](O[C@@H]3[C@@H](O)[C@@H](O)[C@@H](N=C(N)N)[C@@H](O)[C@@H]3N=C(N)N)O[C@H](C)[C@@]2(O)C=O)O[C@@H](CO)[C@@H](O)[C@H]1O	–	146% [at 15.3 µM] (inactive)
CN[C@@H]1[C@@H](O)[C@@H](O[C@@H]2[C@@H](O)[C@H](O[C@H]3O[C@H](CN)[C@@H](O)[C@H](O)[C@@H]3O)[C@@H](N)C[C@@H]2NC(=O)[C@@H](O)CN)OC[C@]1(C)O	18.7 µM (active)	–
CO[C@H]1O[C@@H]2O[C@@]3(C)CC[C@@H]4[C@@H](C)CC[C@@H]([C@H]1C)[C@@]24OO3	–	151% (inactive)
Cc1ccc2c(=O)c3cccc(CC(=O)O)c3oc2c1C	18.7 µM (active)	–
CN1CC(=O)N2C(Cc3c([nH]c4ccccc34)[C@H]2c2ccc3c(c2)OCO3)C1=O (stereo not given in full)	–	124% (inactive)
CCCCC(F)(F)[C@@]1(O)CC[C@H]2[C@H](CC(=O)[C@@H]2CCCCCCC(=O)O)O1	–	128% (inactive)
CCn1c(-c2nonc2N)nc2cncc(CNC3CCNCC3)c21	–	108% (inactive)
CN(C)CCCNC(=O)c1ccc(-c2cc(O)c3ncccc3c2)cc1	20.9 µM (active)	–
